Bioassay records from PubChem BioAssay.
Statin myotox sup = protects C2C12 myotubes from simvastatin toxicity; AID 602340; rescue of ATP level, % at 7.49 µM; ATP luminescence, 48 h; scaled: DMSO 0, geranylgeraniol control 100; 330,000 compounds, 0.78% hits;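 active means mean ATP rescue above about 67%, or every replicate alone reaching that limit, limit read from the data, passing the limit was not always enough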;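 further: myotubes were challenged with 10 µM simvastatin during compound exposure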
esBAF inh = SWI/SNF esBAF complex inhibition | mouse ES cells, Bmi1-luciferase knock-in reporter, 24 h; 100% = twice the neutral-well signal | reporter increase, % at 12.5 µM | 350,000 compounds, 2% hits | AID 602393; in the data active means activation above about 40%;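 further: 0% = median of the plate's neutral control wells and 100% = double that signal; a rise in the Bmi1 reporter signal indicates esBAF inhibition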
MITF TRPM1 HTS = increases MITF-driven TRPM1 promoter luciferase signal. SK-MEL-5 TRPM1-promoter luciferase, 24 h; % of positive control, neutral wells = 0. activation, % at 12.5 µM. 300,000 compounds, 0.75% hits;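 active means mean activation of at least 80% with every replicate also reaching 80%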;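 further: 0% = neutral control wells and 100% = parthenolide positive control wells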
Wnt bcat act = activates Wnt/beta-catenin signaling in a reporter cell assay; activator, plate reader; activation, % at 9.35 µM; 300,000 compounds, 1.2% hits; in the data active means activation above about 30%, passing the limit was not always enough;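 further: 0% = neutral control wells and 100% = positive control wells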
GAA850 FXN act = activators of GAA850 frataxin (FXN) promoter. HEK293 lucGAA850 FXN promoter luciferase reporter, 24 h; percent of 10 µM SAHA response. 360,000 compounds, 0.56% hits. AID 540364. activation, % at 6 µM;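 active means activation above the average of all compounds screened plus 3 SD, cutoff fixed separately per campaign, cut at about 7.5% in these data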;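 further: 0% = DMSO wells and 100% = 10 µM SAHA wells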
The depositor's hits bear a star; . = not tested or not shown. In the library only some 3.3% were active in any assay of this set; here they are far more common.

SMILES	Statin myotox sup	esBAF inh	MITF TRPM1 HTS	Wnt bcat act	GAA850 FXN act
O=C(Nc1ccc(F)cc1)c1ccc2nc[nH]c2c1	.	.	26	4	4
CCCC(=O)Nc1ccc2c(c1)OC[C@H](C)N(Cc1ccccn1)C[C@@H](C)[C@H](OC)CN(C)C2=O	-15	0	.	.	.
C[C@@H]1CN([C@@H](C)CO)C(=O)Cc2cc(NC(=O)CCC(F)(F)F)ccc2O[C@H]1CN(C)Cc1ccc(Oc2ccccc2)cc1	87*	8	.	.	.
COc1ccc2oc(=O)c(C(=O)Nc3cccc(C)c3)cc2c1	-8	77*	72	17	4
Cn1cc(CCNC(=O)c2ccc3nc(Cc4ccccc4F)oc3c2)cn1	11	75*	125*	33*	5
O=C(Nc1ccccc1F)N[C@@H]1CC[C@H](CCNS(=O)(=O)c2ccccc2)O[C@H]1CO	-8	4	.	.	.
O=C(COc1cc(Cl)c(Cl)cc1Cl)Nc1cccc(O)c1	.	.	139*	45*	-1
Cc1ccc(S(=O)(=O)N(C)C[C@@H]2OCCCC[C@@H](C)Oc3ccc(NS(=O)(=O)c4cn(C)cn4)cc3C(=O)N([C@@H](C)CO)C[C@H]2C)cc1	.	0	.	.	.
O=C(OCc1nc2ccccc2s1)C1CCN(S(=O)(=O)c2cccs2)CC1	-27	56*	24	44*	2
C[C@@H](NC(=O)C[C@H]1C=C[C@H](NC(=O)C2CCC2)[C@@H](CO)O1)c1ccccc1	4	-5	.	.	.
Cc1ccc(C)c(/C(O)=C2\C(=O)C(=O)N(CCCn3ccnc3)C2c2ccncc2)c1 (configuration not stated)	84*	1	.	-3	2
COc1ccc(S(=O)(=O)N2CCN(CC(O)CN3CCOCC3)CC2)cc1 (configuration not stated)	-11	-12	0	53*	2
Cc1cc(C(=O)OCC(=O)N2CCOCC2)c(C)n1-c1ccccc1	8	19	25	5	1
CCCC(=O)Nc1ccc2c(c1)OC[C@@H](C)N(C(=O)c1ccccc1F)C[C@H](C)[C@H](OC)CN(C)C2=O	-24	-3	.	.	.
CC=Cc1ccc2n(c1=O)C[C@H]1[C@H](CO)[C@@H](C(=O)NCCN3CCCC3)N(C(=O)NC(C)C)[C@@H]21 (mixture of isomers)	9	-4	.	.	.
COc1ccc(Oc2ccc(C(F)(F)F)cc2NC(=O)c2ccc(OC)cc2)cc1	.	.	-6	-1	-1
O=C(Oc1ccc(-c2cnc3ccccc3n2)cc1)c1ccc(Br)o1	2	12	58	34*	4
CCCNC(=O)Nc1ccc2c(c1)C(=O)N(C)C[C@H](OC)[C@H](C)CN(C(=O)C1CCC1)[C@@H](C)CO2	9	-5	.	.	.
CCCCCCn1c(C(C)O)nc2ccccc21 (configuration not stated)	111*	1	-9	.	0
O=C(C[C@H]1CC[C@H](NC(=O)c2ccncc2)[C@@H](CO)O1)NCC1CC1	6	2	.	.	.
O=C(NCCc1ccccc1)c1ccc(-c2ccccc2Cl)o1	-12	17	21	1	1
CN1C(=O)C2C=CC1C1C(=O)N(c3ccccc3)C(=O)C21 (configuration not stated)	0	57*	89*	.	2
Cc1ccc(C(=O)NCCc2ccccc2)cc1S(=O)(=O)N1CCOCC1	-6	68*	71	27	2
Cc1occc1C(=O)N/N=C/c1ccc2c(c1)OCO2	-117	-27	8	38*	1
CCc1cc(C(=O)c2ccc(OC)cc2)c(N)s1	-1	-2	.	39*	0
SMILES	Statin myotox sup	esBAF inh	MITF TRPM1 HTS	Wnt bcat act	GAA850 FXN act
Cc1cccc(NC(=O)c2cccc([N+](=O)[O-])c2O)c1C	.	.	65	49*	5
Cc1ccc(C(=O)NC2=NCCS2)cc1Cl	-21	5	.	.	3
CCC(=O)N(C)C[C@@H]1Oc2cc(-c3cccc(F)c3)ccc2S(=O)(=O)N([C@@H](C)CO)C[C@H]1C	-35	3	.	.	.
CN1CCN(C(=O)c2cc(-c3cccc(Cl)c3)on2)CC1	-19	17	19	.	3
O=C(Nc1ccc(Cl)cc1)Nc1ccccc1C(=O)NCc1ccco1	-28	18	25	40*	2
N#Cc1cc(C#N)c(N2CCN(c3ccccn3)CC2)nc1N	.	.	98*	30	7
CSCC[C@H](NC(=O)OC(C)(C)C)c1nnc(SCC(N)=O)o1	10	-1	-4	.	0
CN(C)CC(=O)Nc1ccc2c(c1)[C@@H]1C[C@H](CC(=O)NCc3cccnc3)O[C@H](CO)[C@@H]1O2	-2	-3	.	.	.
